Assay outcomes as filed in PubChem.
Rows were chosen to be rich in hits. Some 7.5% of all compounds tested hit in one or more screens of this group.
ELG1 genotoxic: induces genotoxicity in HEK293T cells with luciferase-tagged ELG1; HEK293T ELG1-luciferase reporter, luminescence, 16 h; Potency, µM (highest dose often 46 µM), for inactives: at the top dose activity change, positive = activation, actives largely listed as activators; 330,000 tested, 1.3% active; AID 504466; also: % of control where 0% means no effect; nearly all actives have a fitted effect of over 60% in size
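Cells (2,000/well) expressing the ELG1-luciferase fusion are dosed by pin tool and kept 16 hr at 37 °C, 5% CO2. Signal comes from ONE-Glo luciferase reagent after 30 min at room temperature.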
Luc counter: blocks Kinase-Glo luciferase, a counter-screen artifact. Q27757. Kinase-Glo luciferase, ATP luminescence, 8 min. Potency, µM (highest dose often 38.3 µM), for the others: at the top dose activity change, negative = inhibition, usual class: inhibitors. 200,000 tested, 0.28% active. AID 1379; also: % is scaled to controls: 0 for no effect and ±100 for the full control effect; nearly all actives have a fitted effect of over 60% in size
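Recombinant Kinase-Glo luciferase, 10 uM ATP (linear range), luciferin; imidazole pH 7.2 / KCl / MgCl2 / Tween / BSA buffer; 8 min RT; luminescence.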
Rab9 promoter act: Rab9 promoter activation | Huh7 Rab9 promoter-luciferase reporter, luminescence, 24 h | Potency, µM (highest dose often 9.22 µM), for inactives: at the highest dose activation, negative = inhibition, most hits filed as activators | 320,000 tested, 2.8% active | AID 485297; also: % of control where 0% means no effect; nearly all actives have a fitted effect of over 60% in size
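Luminescence from Amplite-detected luciferase (10 minutes, ambient) reports Rab9 promoter activation. Before that, stable Rab9-luciferase Huh7 cells (1500/well, reduced-serum OP-MEM I plus 10% FBS) were exposed to compound for 24 hours at 37C.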
NPC1 promoter act: NPC1 promoter activation. Huh7 NPC1 promoter luciferase reporter, 24 h. Potency, µM (titrated, usually from 9.22 µM), for inactives: at the highest dose activation, actives largely listed as activators. 320,000 tested, 2.4% active. AID 485313; also: % of control where 0% means no effect; nearly all actives have a fitted effect of over 60% in size
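Quantitative HTS used a cell-based reporter: Huh7 cells stably bearing the NPC1 promoter upstream of luciferase were treated with compounds for 24 h, and promoter activation was read as luminescence.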
FLuc counter: inhibits or activates purified firefly luciferase, miR-21 counter-screen; AID 588342; purified FLuc, Km substrates, luminescence inhibition; 360,000 tested, 6.9% active; Potency, µM (series often up to 57.5 µM), for inactives: at the top dose activity change, negative = inhibition, hits mostly inhibitors;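 also: plate controls were vehicle for no effect and reference inhibitor for full effect; nearly all actives have a fitted effect of over 55% in size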
Target sequence (P08659 whole entry, looked up): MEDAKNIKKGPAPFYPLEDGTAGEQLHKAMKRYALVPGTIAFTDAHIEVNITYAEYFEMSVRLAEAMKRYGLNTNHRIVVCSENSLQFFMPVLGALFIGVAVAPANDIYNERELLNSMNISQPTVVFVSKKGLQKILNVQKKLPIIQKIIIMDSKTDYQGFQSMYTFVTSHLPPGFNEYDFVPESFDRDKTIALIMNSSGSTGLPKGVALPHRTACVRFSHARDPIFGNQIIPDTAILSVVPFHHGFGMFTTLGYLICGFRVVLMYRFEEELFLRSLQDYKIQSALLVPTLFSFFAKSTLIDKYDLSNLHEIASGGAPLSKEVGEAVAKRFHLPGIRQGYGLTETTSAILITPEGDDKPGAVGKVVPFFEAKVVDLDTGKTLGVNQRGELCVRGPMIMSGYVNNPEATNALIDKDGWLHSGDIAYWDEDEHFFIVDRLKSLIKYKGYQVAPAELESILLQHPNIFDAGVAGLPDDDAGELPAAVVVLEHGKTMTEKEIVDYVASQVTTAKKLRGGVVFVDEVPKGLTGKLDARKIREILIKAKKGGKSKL
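Purified P. pyralis luciferase (10nM final) with 10uM D-luciferin and 10uM ATP (Km levels) in 50mM Tris acetate pH 7.5, 10mM Mg acetate, 0.01% Tween-20, 0.05% BSA; qHTS 6-point titration, ~60 µM downward; luminescence read.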
SMN2 splice enh: SMN2 splice variant enhancement; HEK293 SMN2-luciferase splicing reporter, luminescence, 30-36 h; Potency, µM (doses to about 46.1 µM), without a hit: at the top dose activity change, positive = activation, hits mostly activators; 210,000 tested, 2.8% active; AID 1458; also: % of control where 0% means no effect; nearly all actives have a fitted effect of over 55% in size
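qHTS luciferase splicing reporter: luminescence rises when SMN2 exon 7 is included in transfected HEK293 cells. Compound exposure lasted 30-36 h at 37C, with 4.5 mM final sodium butyrate as control, followed by a ONE-Glo read.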
Numbers without * were called inactive; ? = inconclusive; / = no result shown. Calls follow the shape of the dose curve; as a rule, active = well fitted curve in the direction sought with a large enough effect; inconclusive = small, poorly fitted or top-dose-only effect, or another doubt; inactive = no such curve, though single readings can be large; an effect the other way counts as inactive or inconclusive. Potency is read from the fitted curve at half-maximal effect.

SMILES	ELG1 genotoxic	Luc counter	Rab9 promoter act	NPC1 promoter act	FLuc counter	SMN2 splice enh
CC(C)Cc1cc(C(=O)Nc2c(F)cc(F)cc2Br)no1	?	4.1%	2.5%	-5.7%	?	11.6%
N=c1n(CCCOc2ccccc2Cl)c2ccccc2n1CC(N)=O	?	/	-3.3%	-4.6%	-12.2%	/
COc1cc(O)c(CCC(=O)c2ccc(OC)c(OC)c2)c(OC)c1	-3.9%	/	-5.0%	4.3%	-4.2%	/
O=C(O)c1ccccc1N/N=C\c1ccnc2ccccc12	0.581µM*	-2.5%	?	0.355µM*	0.169µM*	5.01µM*
Cc1ccc2c3c(cccc13)-c1ccccc1C2=O	0.5%	2.2%	-4.3%	-0.1%	19µM*	?
CCOc1ccccc1NS(=O)(=O)c1cnc(N)nc1	/	/	/	/	-1.9%	/
COC(=O)c1ccc(COc2cc([N+](=O)[O-])cc3cccnc23)o1	-2.3%	-3.2%	-0.8%	-0.1%	21.3µM*	/
Oc1ccc(-c2csc(Nc3ccccn3)n2)c(O)c1	9.2µM*	/	3.16µM*	1.78µM*	4.78µM*	/
CCN(CC)C(=O)CSc1nc(N)c2c3c(sc2n1)CC(C)CC3 (stereo not given)	15.8%	-2.1%	19.0%	17.1%	1.9µM*	9.6%
COc1ccccc1-c1ccc(SCc2ccccc2F)nn1	18.2%	1.7%	?	27.3%	13.5µM*	27.6%
O=C(COC(=O)c1c2c(nc3ccccc13)CCN(Cc1ccccc1)C2)Nc1c(F)cccc1F	-7.4%	1.8%	-6.6%	-3.8%	?	-23.1%
Cc1cc(C)c(NC(=O)C(C)n2c(=O)c(C(F)(F)F)nc3ccccc32)c(C)c1 (stereo not given)	/	/	/	/	-0.2%	/
O=c1c(-c2cccc(F)c2)nc2cncnc2n1-c1ccccc1	/	1.5%	/	/	/	-15.2%
Cc1ccc(Oc2ccc3c(c2)C(=O)N(c2ccc(S(=O)(=O)Nc4nccs4)cc2)C3=O)cc1	-1.7%	-1.4%	-4.8%	-5.0%	19µM*	-15.2%
CCC(C)NC(=O)Cc1c(C)c2cc3c(cc2oc1=O)OC(C)(C)CC3 (stereo not given)	9.2%	/	3.98µM*	?	?	/
CCOc1ccc(-c2nnc(SCC(=O)NCCC(C)C)nc2-c2ccc(OCC)c(OC)c2)cc1OC	/	/	/	/	-3.9%	/
CC(C)c1cccc(C(C)C)c1NC(=O)CNCc1ccccc1F	-2.3%	-4.4%	-12.0%	0.1%	0.9%	-6.2%
COCCCNC(=O)c1cccn2c(=O)c3cc4ccccc4cc3nc12	11.0%	-4.1%	18.9%	27.1%	15.1µM*	-33.1%
Cc1ccc(-c2cc(C(=O)NCC(c3ccccc3)N(C)C)c3ccccc3n2)o1 (stereo not given)	2.4%	/	/	/	/	/
CCn1c(-c2cccnc2Cl)nc2cc(Cl)c(Cl)cc21	-1.3%	6.0%	9.8%	-10.0%	?	-15.1%
Cc1cc(C)cc(NC(=O)C2CCN(c3nc4ccccc4nc3C(F)(F)F)CC2)c1	/	/	/	/	-1.1%	/
C#CCSc1nc(-c2cccs2)ccc1C#N	-0.3%	-1.1%	-2.2%	0.8%	0.9%	15.9%
COc1ccc(OCC(O)CNC(=O)c2c(-c3ccccc3)noc2C)cc1 (stereo not given)	0.2%	/	-2.3%	-1.2%	1.5%	/
Cc1ccc(CSc2ncc(Cl)c(C(=O)Nc3nnc(C)s3)n2)cc1	/	/	/	/	15.1µM*	-3.8%
COc1ccc2c(/C=N/Nc3ccc(C(=O)O)cc3)c[nH]c2c1	?	/	1.41µM*	0.794µM*	1.35µM*	/
SMILES	ELG1 genotoxic	Luc counter	Rab9 promoter act	NPC1 promoter act	FLuc counter	SMN2 splice enh
CCCCN1C(C)=CC(=C2C(=O)c3ccccc3C2=O)C=C1C	0.82µM*	?	0.398µM*	0.501µM*	1.51µM*	-24.7%
CC(=O)Oc1cccc(-c2nc3ccccc3c(=O)o2)c1	1.3%	-3.8%	-0.3%	-0.7%	19µM*	/
Cc1ccccc1-c1cc(=O)c2ccccc2o1	6.7%	/	/	/	/	/
COc1ccc(/C=C2/SC(=S)N(CC(=O)O)C2=O)cc1OCc1ccc(Cl)cc1	16.7%	/	23.2%	-5.2%	19µM*	/
Cc1ccc(C2CN=NC23CCc2ccccc2C3=O)cc1 (stereo not given)	?	-0.4%	1.1%	7.8%	12µM*	-0.9%
COc1ccc(NC(=O)COc2cccc3c2OC(C)(C)C3)cc1OC	-4.1%	/	-13.2%	-3.3%	3.8%	/
COCCNC(=O)/C(C#N)=C/c1ccc(SC)cc1	?	-1.1%	-1.5%	-4.6%	19µM*	1.5%
CC(=O)c1ccc(Nc2nc3ccccc3nc2NS(=O)(=O)c2cccs2)cc1	-14.4%	/	-4.5%	0.0%	19µM*	/
CCOC(=O)c1ccc(NC2=CC(c3ccc(F)cc3)N(c3ccc(C(=O)OCC)cc3)C2=O)cc1 (stereo not given)	/	/	/	/	0.4%	1.6%
Cc1ccc([N+](=O)[O-])cc1NCC(=O)NN	-1.1%	-1.8%	-2.8%	-8.3%	5.7%	10.0%
CCn1c(-c2cc(-c3ccc(C)cc3)nc3ccccc23)n[nH]c1=S	6.5%	-2.0%	8.6%	9.0%	6.75µM*	5.3%
O=C(CNC(=O)c1ccccc1)OC1CCCCC1	?	-3.8%	0.891µM*	3.98µM*	12µM*	12.6µM*
Cc1ccc(CN(C)C(=O)c2cc(COc3ccc(F)cc3Cl)on2)o1	9.4%	-2.5%	14.3%	14.1%	21.3µM*	/
N=c1oc2ccc(Cl)cc2cc1C(=O)Nc1ccc(F)cc1	?	/	3.55µM*	3.55µM*	?	/
O=C(CCSCc1ccccc1F)N1CCN(c2ccc(F)cc2)CC1	/	/	/	/	1.3%	/
COc1cccc(NC(=O)Cn2c(=O)n(-c3ccc(CC(=O)NCC4CCCO4)cc3)c(=O)c3ccccc32)c1 (stereo not given)	/	/	/	/	3.5%	-6.9%
Cc1nc(-c2ccc3c(c2)OCCCO3)cs1	?	/	1.58µM*	1.78µM*	7.57µM*	/
C=CCOc1ccccc1/C=N/NC(=O)c1ccc(Cl)cc1Cl	0.6%	-2.5%	?	?	15.1µM*	1.8%
